We go through six molecules from PMC12136788.

Over roughly 5,800 sequences, “enrichment r” has its median near 0.68; the highest 2% begin near 11. Only a selection was taken, and the highest values are over-represented in it overall.

T1: UNK ZnF1-6 (called full-length) (human, UniProt Q9C0B0 30-357)
T1 sequence: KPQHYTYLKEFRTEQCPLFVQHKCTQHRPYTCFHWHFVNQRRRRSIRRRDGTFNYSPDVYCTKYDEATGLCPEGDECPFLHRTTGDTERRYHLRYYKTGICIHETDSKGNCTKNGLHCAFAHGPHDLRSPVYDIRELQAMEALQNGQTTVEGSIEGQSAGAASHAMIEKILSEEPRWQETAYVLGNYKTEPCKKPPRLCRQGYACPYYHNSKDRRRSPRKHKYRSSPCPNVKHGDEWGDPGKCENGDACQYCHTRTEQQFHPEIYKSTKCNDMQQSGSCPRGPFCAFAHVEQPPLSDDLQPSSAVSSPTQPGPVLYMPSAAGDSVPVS

B1: chr16:785952:786377:-|CDS|ENSG00000007376|control|control|control (ssRNA)
RNA: GGGAGUUCUACAGUCCGACGAUCCAGUCGCUGGACCAGCUCGUGCAGGCCUUACGGGCCACCCCCGACCCUGACCCCGAGGAUAGGGGCCCCAGGCCAGGCAGCCCCUCCGCACUCCUGCCUGGGCCCGGCCGGCCUCCUCCACAACAGAGGAUUGAGCAUCA
B2: chr1:162783069:162783171:+|3pUTR|ENSG00000162733|unk|FALSE|unique (ssRNA)
RNA: GGGAGUUCUACAGUCCGACGAUCUGAAAGUAGUUCAAAUUUGAAUUAGAAGAAUGAAGCUAGGACUUAUUUGGAAAAGGAGAUAGAAAAAAAAUGAUCAGAAACUGUGGGGCCUUAUUACCUUUGCAGUAAGUUAUCUUCUUCCAACAGAGGAUUGAGCAUCA
B3: chr15:64957256:64957357:+|3pUTR|ENSG00000166839|msi1|FALSE|unique (ssRNA)
RNA: GGGAGUUCUACAGUCCGACGAUCGCUGGAAAAUUGAAACAUAAUUUCACAAUUAUUCCUUUUUCCACCUUAAAUAAUAAGAGUAGAAUACUUUCUGUGUUUUUAUCUUAUACACAUGAAUAAAUGCUAUGGCUUAUCACAGUUCAACAGAGGAUUGAGCAUCA
B4: ENSG00000114744:stop:overlap|stop_codon|ENSG00000114744|stop_codon|NA|stop_codon (ssRNA)
RNA: GGGAGUUCUACAGUCCGACGAUCAACAAGCAUUGGAAGAGAUGAAGACAAAUCACUGUAGGAGAGUUGUUCGCAACAUCAAGUAGUACCAGUUUUAAGGUUUUAAUUCAUUUGAAUCACUUAUGAAUUGAUGAUAUACAGCAACAACAGAGGAUUGAGCAUCA
B5: ENSG00000066855:stop:overlap|stop_codon|ENSG00000066855|stop_codon|NA|stop_codon (ssRNA)
RNA: GGGAGUUCUACAGUCCGACGAUCGAGUGUUGUCCCUUCCAGCUGGCUUUAUUCAGCCCCACGUGUCCAAGCAUUGUCUGGGAUAGCCUUGUAUUGGAAAACCUGGCCCAUUCUGUAAAUAAAGGCUCCACUAGAAAAGACUCGCAACAGAGGAUUGAGCAUCA
B6: chr1:184691659:184691688:-|3pUTR|ENSG00000116406|msi1_unk|FALSE|overlapping (ssRNA)
RNA: GGGAGUUCUACAGUCCGACGAUCCUCCAACGUUGUAAUUACAACUCUACAUUCAUUUACUUACUUGACAUACUGCCACAAAGUAGUUUUUGAGUUCAUUAAAAAUUCCAAAGGCAUUAGUUGUUUUUUUUUUUUUUAGUGUUUCAACAGAGGAUUGAGCAUCA

The target of this assay is T1, UNK ZnF1-6 (called full-length). Kind of assay: nsRBNS (natural sequence RNA bind-n-seq); RBNS binding buffer (assumed for nsRBNS): 25 mM Tris pH 7.5, 150 mM KCl, 3 mM MgCl2, 0.01% Triton X-100, 500 ug/ml BSA, 20 U/ml SUPERase-In, 4 C; UNK is unkempt and MSI1 is Musashi-1; names of the RNAs are library labels; protein concentration not given here; high values mean tight binding.
B1 came in with a binding signal of 0.526 enrichment R. With B2 the figure was 1.05 enrichment R; with B3, 0.535 enrichment R. As for B4, the binding signal came out at 2.3 enrichment R. With B5 the figure was 0.862 enrichment R; with B6, 8.44 enrichment R.
